The target in one test is Albumin (Bos taurus) (UniProt P02769). In words: compounds binding labelled BSA control protein – biochemical, small-molecule microarray, Alexa647 label, 635/667 nm fluorescence, artefact control for SMM control protein annotation, profiling panel (AID 1118).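 Also: score merges 667 nm emission intensity and signal-to-noise per printed compound spot.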 The settings on record: BSA-A647 binding, fluorescence 635 nm, higher = more signal.
Test [1] in a line: probe aXIP binding to arrayed compounds – biochemical, NeuroSMM set, 635/667 nm fluorescence, primary screen (AID 1119).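 Also: probe is the protein aXip251-270 applied at 1 µg/mL to compound-printed slides; binding of probe to printed compounds measured as 667 nm fluorescence plus signal to noise.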 The settings on record: small-molecule microarray, higher = more signal, called active from +8 up or from −8 down.
Test [2] can be described thus: probe aNOTCH3 binding on compound microarray – biochemical, small-molecule microarray, 635/667 nm fluorescence, primary screen (AID 1120).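 Also: probe is a biotin-tagged antibody raised against NOTCH3 rather than NOTCH3 protein; score merges spot fluorescence near 667 nm with spot signal to noise.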 As to conditions: higher = more signal.
Test [3] can be described thus: probe aNOTCH2 binding on compound microarray – biochemical, small-molecule microarray, 635/667 nm fluorescence, primary screen (AID 1121).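 Also: score merges feature fluorescence read at 667 nm with its signal to noise.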 The settings on record: higher = more signal.
For test [4], the target named is Carbonic anhydrase 2 (Homo sapiens) (UniProt P00918). Nature of the test: compounds binding carbonic anhydrase 2 – biochemical, small-molecule microarray, Alexa647-labelled CAII, profiling panel (AID 1122). The settings on record: CAII-A647 binding fluorescence, higher = more signal.
Test [5] can be described thus: COS7 lysate on small-molecule microarray, probe aHis, 635 nm (AID 1123).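 Also: z-score combines 667nm fluorescence intensity with signal-to-noise per printed compound spot.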 As to conditions: COS7 cell lysate, fluorescence, higher = more signal.
The nature of test [6]: probe aLAP1 signal on lysate-treated microarray – cell lysate, small-molecule microarray, COS7 lysate, primary screen (AID 1124).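 Also: lysate comes from COS7 cells expressing LAP1 and is applied at 0.3 µg/mL; score merges spot fluorescence near 667 nm with signal-to-noise over triplicate slides.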 As to conditions: probe aLAP1, fluorescence, higher = more signal.
The test system of the next test is Sam68 (KHDRBS1). Nature of the test: compounds binding KHDRBS1 protein – biochemical, small-molecule microarray, 635 nm fluorescence, primary screen (AID 1125).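 Also: score merges 667 nm channel intensity with signal to noise over triplicate slides.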 As to conditions: higher = more signal.
In test [7] the test system is Chordin-like protein 2 (CHRDL2). Nature of the test: compounds binding chordin-like 2 – biochemical, small-molecule microarray, 635 nm fluorescence, primary screen (AID 1126).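 Also: printed compound slides probed with Chrdl2 protein at 4 µg/mL for 1 h at 4 C; score merges 667 nm emission intensity with signal to noise over three replicate slides.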 The settings on record: fluorescence 635 nm, higher = more signal.
Test [8] deals with Concanavalin-A (Canavalia ensiformis) (UniProt P02866). In words: compounds binding concanavalin A lectin – biochemical, small-molecule microarray, Alexa647 label, 635 nm, artefact control for SMM control protein annotation, primary screen (AID 1127).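 Also: z combines 667 nm emission intensity with signal-to-noise across three replicate slides.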 The settings on record: ConA-A647 binding fluorescence, higher = more signal.

Calls of active or inactive are those of the source.

Chain of Concanavalin-A (Canavalia ensiformis) (P02866 whole entry, looked up): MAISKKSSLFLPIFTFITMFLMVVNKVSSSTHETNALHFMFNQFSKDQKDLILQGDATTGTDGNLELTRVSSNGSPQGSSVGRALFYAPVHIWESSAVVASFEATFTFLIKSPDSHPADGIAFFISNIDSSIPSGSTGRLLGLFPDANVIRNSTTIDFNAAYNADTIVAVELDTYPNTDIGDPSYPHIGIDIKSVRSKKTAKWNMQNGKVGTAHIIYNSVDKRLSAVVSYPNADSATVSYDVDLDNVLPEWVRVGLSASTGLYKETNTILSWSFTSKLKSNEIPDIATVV
Chain of Albumin (Bos taurus) (P02769 whole entry, looked up): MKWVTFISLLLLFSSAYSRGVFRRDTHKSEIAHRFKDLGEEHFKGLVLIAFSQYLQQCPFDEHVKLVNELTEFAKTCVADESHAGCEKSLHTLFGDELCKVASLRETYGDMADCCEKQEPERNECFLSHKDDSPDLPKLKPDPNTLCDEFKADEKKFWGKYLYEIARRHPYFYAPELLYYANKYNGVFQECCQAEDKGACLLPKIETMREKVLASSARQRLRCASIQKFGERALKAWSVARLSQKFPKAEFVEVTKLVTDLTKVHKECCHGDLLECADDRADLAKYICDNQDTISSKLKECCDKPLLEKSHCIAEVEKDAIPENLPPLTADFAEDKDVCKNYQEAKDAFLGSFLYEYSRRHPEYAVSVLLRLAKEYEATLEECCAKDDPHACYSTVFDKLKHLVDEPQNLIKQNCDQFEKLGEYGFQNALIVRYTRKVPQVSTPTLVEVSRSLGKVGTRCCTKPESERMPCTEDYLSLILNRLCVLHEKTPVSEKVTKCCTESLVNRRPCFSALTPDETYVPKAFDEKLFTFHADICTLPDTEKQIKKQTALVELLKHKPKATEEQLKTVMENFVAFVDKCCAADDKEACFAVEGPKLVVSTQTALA

As for `CCc1cccc(NC(=O)O[C@H]2[C@H](OC(=O)Nc3ccc4c(c3)OCO4)[C@@H](OC(=O)Nc3ccc4c(c3)OCO4)[C@@H](OC)O[C@@H]2CO)c1`, the composite z-score with Albumin (Bos taurus) was 0.539; in test [2], 0.42; in [3] it was -0.0714; in [4] it was 0.645; in test [5], 2.42; in test [6], 0.665. Further, the composite z-score was 1.29 in the test on Sam68 (KHDRBS1), 0.463 in test [7] and 0.638 in test [8]. Besides, in test [1], the composite Z-score is 0.108 (inactive).
Turning to `O=C1NC(=O)C2C1C=CC(C(O)Cc1ccccc1)N2Nc1ccccn1` (stereo not given), the composite z-score in the test with Albumin (Bos taurus) is 0.461; in test [2], -0.0311; in [3] it was -0.0079; in test [4] it was 0.865; in [5], 1.87; in test [6], 0.12. Moreover, the composite z-score with Sam68 (KHDRBS1) was 0.322; in test [7] it was 0.313; in test [8], 0.77. In [1], the composite Z-score was -0.0126 (inactive).
As to `COc1ccc([Si](C)(C)[C@H]2[C@H](CC(=O)N3CCC[C@H]3CO)O[C@@]3(C(=O)N(Cc4cccc(N5C(=O)COc6ccccc65)c4)c4ccccc43)[C@@H]2C)cc1`, the composite z-score is 0.34 with Albumin (Bos taurus); 0.0293 in test [2]; -0.0556 in [3]; 0.437 in test [4]; 2.38 in test [5]; 0.125 in [6]. Also, the composite z-score in the test with Sam68 (KHDRBS1) is 1.26; in test [7], 0.959; in test [8] it was 0.997. For the same compound, the composite Z-score in [1] is 0.33 (inactive).
Consider `CC=CC1=C(CO)[C@H](O)[C@H]2O[C@H]2[C@H]1O`, for which the composite z-score with Albumin (Bos taurus) was -0.15; in test [2] it was -0.113; in [3], -0.146; in test [4] it was -0.173; in test [5] it was -0.188; in test [6], -0.182. The composite z-score in the test on Sam68 (KHDRBS1) turned out to be 0.278; in test [7] it was 1.09; in test [8], 0.291. Further, the composite Z-score in test [1] is 0.0448 (inactive).
Turning to `NCCCCCNC(=O)[C@@H]1C[C@@H]2C(=O)N3CCC[C@H]3C(=O)N2[C@@H]1c1cccc(OCCO)c1`, the composite z-score came to 0.533 with Albumin (Bos taurus); 0.453 in test [2]; 0.294 in test [3]; 0.659 in test [4]; 1.68 in test [5]; 1.09 in test [6]. The composite z-score in the test on Sam68 (KHDRBS1) came out at 1.19; in test [7], 1.14; in [8], 1. Besides, the composite Z-score in [1] is 1.34 (inactive).
Regarding `CN1C(=O)C2C=CC(C(O)c3ccc(Br)cc3)N(N(c3ccccc3)c3ccccc3)C2C1=O` (stereo not given), the composite z-score with Albumin (Bos taurus) was 0.296; in test [2] it was -0.0003; in test [3], -0.0976; in [4], 0.106; in test [5] it was 1.04; in [6], -0.068. For the same compound, the composite z-score in the test on Sam68 (KHDRBS1) is 0.676; in [7] it was -0.815; in test [8] it was 0.951. Further, the composite Z-score in test [1] was 0.49 (inactive).
In the case of `Cn1cccc1C(O)C1C=CC2C(=O)NC(=O)C2N1Nc1ccccn1` (stereo not given), the composite z-score in the test with Albumin (Bos taurus) is 0.809; in [2], -0.0166; in test [3], -0.171; in test [4] it was 0.914; in [5] it was -0.318; in test [6], 0.503. Moreover, the composite z-score was -1.45 with Sam68 (KHDRBS1), 0.148 in test [7] and -0.0954 in [8]. The composite Z-score in test [1] is 0.0019 (inactive).
As to `CC(CCN1CCc2nc(-c3ccccc3)c(-c3ccccc3)cc2C1)=NO[C@H](C)c1cn([C@@H]2COC[C@H]2O)nn1`, the composite z-score is 0.156 with Albumin (Bos taurus); 0.0864 in [2]; -0.117 in [3]; -0.089 in test [4]; 0.507 in [5]; 0.222 in [6]. The values for the composite z-score (with Sam68 (KHDRBS1); in [7]; in [8]) were 1.31, 0.0957 and -0.411, respectively. In addition, in [1], the composite Z-score is -0.0135 (inactive).
With `CCOC(=O)[C@H](Cc1ccccc1)NC(=O)CCC1CC(OC(=O)NCc2ccc3c(c2)OCO3)CC2(CCCC(COC(=O)NCc3cccc(C(F)(F)F)c3)O2)O1` (stereo not given in full), the composite z-score is -0.0075 with Albumin (Bos taurus); 0.0224 in test [2]; -0.123 in test [3]; -0.106 in test [4]; 0.287 in test [5]; -0.0375 in test [6]. In addition, the composite z-score in the test on Sam68 (KHDRBS1) was 0.843; in test [7], 0.393; in test [8], 0.546. The composite Z-score in test [1] was -0.944 (inactive).
As for `CCCNC(=O)[C@@H]1c2ccccc2C(=O)N(c2ccc(C)cn2)[C@H]1c1ccc(CO)cc1`, the composite z-score is 0.206 with Albumin (Bos taurus); -0.305 in test [2]; -0.109 in test [3]; 0.769 in [4]; -0.018 in test [5]; -0.514 in test [6]. In addition, the composite z-score in the test on Sam68 (KHDRBS1) was -0.646; in test [7], -0.382; in [8], -0.984. Moreover, the composite Z-score in test [1] is -0.207 (inactive).
`CC(=O)C[C@H](O)[C@@H](NC(=O)OC(C)(C)C)C(C)C`: the composite z-score with Albumin (Bos taurus) was -0.587; in [2], -0.0903; in test [3], -0.14; in test [4], -0.424; in test [5] it was -0.336; in test [6], -0.286. The composite z-score in the test on Sam68 (KHDRBS1) is -1.8; in [7] it was -0.405; in [8], -0.385. Moreover, in test [1], the composite Z-score is -0.24 (inactive).
For `CCOC(=O)[C@H](Cc1ccccc1)NC(=O)CCC1CC(OC(=O)NCc2ccc3c(c2)OCO3)CC2(CCCC(COC(=O)NCC(c3ccccc3)c3ccccc3)O2)O1` (stereo not given in full), the composite z-score in the test with Albumin (Bos taurus) was 0.48; in test [2] it was 0.17; in [3] it was -0.11; in test [4] it was 0.28; in [5], 0.86; in [6], 0.0713. Further, the composite z-score in the test on Sam68 (KHDRBS1) worked out at 1.32; in test [7], 0.226; in test [8] it was 0.329. Also, in test [1], the composite Z-score was -0.718 (inactive).
On to `CC(C)NC(=O)[C@@]1(C)c2ccccc2C(=O)N(Cc2cc(F)cc(C(F)(F)F)c2)[C@H]1c1ccc(CO)cc1`, for which the composite z-score in the test with Albumin (Bos taurus) was 0.293; in test [2], 0.191; in test [3] it was -0.102; in test [4], 0.645; in test [5], 1.03; in test [6], 0.433. Also, the composite z-score in the test with Sam68 (KHDRBS1) came to 1.23; in test [7], 0.153; in test [8] it was 0.674. Also, the composite Z-score in test [1] was 0.74 (inactive).
Take `CCOC(=O)NN=C1C[C@@H](O)[C@@H](O)[C@@H]2[C@@H]3C(=O)N(C4CCCCC4)C(=O)[C@@H]3CC[C@H]12`: the composite z-score is 0.801 with Albumin (Bos taurus); 0.0242 in [2]; -0.037 in [3]; -0.0418 in [4]; 0.387 in [5]; 0.16 in [6]. The composite z-score in the test with Sam68 (KHDRBS1) turned out to be 0.458; in test [7] it was 0.0341; in [8], 0.357. Moreover, in [1], the composite Z-score was -0.0662 (inactive).
In the case of `COC(=O)[C@@H]1CC[C@H](C)[C@@H](c2ccc(C)cc2)N1C(=O)c1ccc(C=NOC[C@@H](O)COCc2ccco2)cc1`, the composite z-score was -0.188 with Albumin (Bos taurus); -0.0077 in test [2]; -0.195 in [3]; -0.746 in test [4]; -1.31 in test [5]; 0.171 in test [6]. Also, the composite z-score was -1.9 with Sam68 (KHDRBS1), -0.177 in [7] and -3.62 in test [8]. In addition, the composite Z-score in [1] is -0.93 (inactive).
As to `O=C1CCCC2OC12C(O)CCc1ccccc1` (stereo not given), the composite z-score was -0.0592 with Albumin (Bos taurus); -0.0581 in test [2]; -0.185 in test [3]; -0.22 in [4]; -0.324 in test [5]; -0.2 in test [6]. Moreover, the composite z-score was determined as 0.17 in the test on Sam68 (KHDRBS1), 0.594 in test [7] and 0.594 in test [8]. The composite Z-score in test [1] is 0.319 (inactive).

For the origin of these results see PubChem BioAssay.
